Screening data: PubChem BioAssay, several laboratories
This is a sample that favours compounds with a hit; in the whole collection about 5.4% have one here.
MPTP inh – inhibitors of mitochondrial permeability transition pore; isolated mouse mitochondria, Ca2+ swelling absorbance, 30 min; inhibition, % at 10 µM; 360,000 tested, 1.4% active; AID 602449;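 active = inhibition of 50% or more, scaled per plate between neutral and stimulator controls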
SKKanGAS inh – blocks kanamycin growth of S. pyogenes SKKanGAS strain. BacTiter-Glo, 6 h. inhibition, % at 7.5 µM. 300,000 tested, 1.3% active;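 active = mean replicate score, as percent of positive control median, at least 50; inconclusive = mean below 50 but one replicate at or above 50; inactive = mean and every replicate below 50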;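 also: strain carries kanamycin resistance gene driven by streptokinase promoter and grows in 40 µg/ml kanamycin; loss of luminescence reflects streptokinase promoter inhibition or plain growth inhibition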
Calb FLC – affects C. albicans growth with fluconazole; C. albicans CaCi-2 (fluconazole-resistant clinical isolate) + fluconazole, Alamar Blue growth, 48 h; growth inhibition, % (concentration not given with the values); 300,000 tested, 0.57% active; AID 1979;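 active = growth inhibition above about 58% in most replicates, limit read from the data, passing the limit was not always enough; inconclusive = exactly half the replicates above a set limit; inactive = most replicates below a set limit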;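 also: all wells also contain fluconazole at 8 µg/ml as a sub-toxic cotreatment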
Mdm2-MdmX inh – inhibitors of human Mdm2/MdmX interaction; SaOS-2 split-luciferase Mdm2/MdmX complementation, luminescence; AID 485346; inhibition, % at 8 µM; 330,000 tested, 3% active;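 active = inhibition of at least 50% at 8 µM in the primary screen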
Target sequence (O15151 whole entry, looked up): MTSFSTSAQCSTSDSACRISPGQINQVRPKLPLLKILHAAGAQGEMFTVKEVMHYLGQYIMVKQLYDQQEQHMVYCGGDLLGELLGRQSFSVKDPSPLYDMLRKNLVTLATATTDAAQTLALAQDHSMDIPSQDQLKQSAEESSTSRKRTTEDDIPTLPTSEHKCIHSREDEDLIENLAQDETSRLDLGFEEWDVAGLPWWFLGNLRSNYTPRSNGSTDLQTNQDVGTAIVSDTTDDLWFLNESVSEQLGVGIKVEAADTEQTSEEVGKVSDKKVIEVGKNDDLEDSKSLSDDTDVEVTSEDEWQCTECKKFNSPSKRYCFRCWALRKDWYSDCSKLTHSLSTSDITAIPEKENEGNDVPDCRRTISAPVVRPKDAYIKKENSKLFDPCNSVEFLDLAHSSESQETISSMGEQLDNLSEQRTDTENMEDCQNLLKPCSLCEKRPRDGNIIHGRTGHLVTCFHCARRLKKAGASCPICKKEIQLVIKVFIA
Target sequence (Q00987 whole entry, looked up): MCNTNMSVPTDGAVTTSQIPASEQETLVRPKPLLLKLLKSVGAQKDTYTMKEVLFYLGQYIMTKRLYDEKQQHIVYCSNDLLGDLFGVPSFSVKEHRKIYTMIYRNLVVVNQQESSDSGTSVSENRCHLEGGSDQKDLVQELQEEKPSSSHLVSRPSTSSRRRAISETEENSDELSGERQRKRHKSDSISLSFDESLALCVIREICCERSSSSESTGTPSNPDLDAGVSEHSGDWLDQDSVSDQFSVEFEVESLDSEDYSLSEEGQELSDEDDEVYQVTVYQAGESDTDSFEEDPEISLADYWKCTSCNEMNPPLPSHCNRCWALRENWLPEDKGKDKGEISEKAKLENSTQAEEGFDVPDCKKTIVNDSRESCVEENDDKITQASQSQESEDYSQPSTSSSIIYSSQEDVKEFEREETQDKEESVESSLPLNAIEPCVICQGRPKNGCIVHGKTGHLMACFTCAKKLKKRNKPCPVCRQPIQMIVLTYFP
CSC inhib – blocks cancer stem cells | AID 2717 | cancer stem cell-like cells viability, luminescence | 300,000 tested, 1.1% active | inhibition, % at 7.5 µM; in the data active = inhibition above about 75%; inconclusive = no clear call, values can overlap the other calls; tested in HMLE shEcad cells
Beta apoptosis – blocks beta cell apoptosis. INS-1E cytokine-induced death, ATP luminescence, 48 h; percent of positive-control rescue, neutral wells zero. protection from apoptosis, % (no concentration beside the values). 300,000 tested, 0.8% active;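 active = Every replicate reaches about 75%, or at least half do and their mean reaches it too, limit read from the data; inconclusive = At least half of replicates reach the limit but their mean does not; inactive = Under half of replicates reach the limit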;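 also: higher means more ATP so stronger rescue from cytokine killing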
Mdm2 MdmX conf – human Mdm2/MdmX binding inhibition, confirmed; shares compounds with Mdm2-MdmX inh; luminescent assay; inhibition, % at 8 µM; 10,000 tested, 55% active; in the data active = inhibition above about 40%
FLuc counter – inhibits full-length luciferase, flagging false Mdm2/MdmX hits. shares compounds with Mdm2-MdmX inh. SaOS-2 full-length luciferase counterscreen, luminescence. inhibition, % at 8 µM. 6,200 tested, 77% active;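 active = mean inhibition at 8 µM reaching about 37%, which flags the compound as non-specific, limit read from the data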;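 also: p53-null SaOS-2 cells with luciferase driven by a doxycycline-inducible promoter; compound on cells about two nights before reading with doxycycline added after day one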
Large screens that a line does not name were inactive (follow-up assays come after a bar, where shown).

O=C(Nc1nccs1)c1ccc([N+](=O)[O-])cc1Cl	none
Cc1cccc(NCc2ccc(O)c3ncccc23)c1C	Calb FLC 104, Mdm2-MdmX inh 74 | Mdm2 MdmX conf 73 | FLuc counter 42
COc1ccccc1/C=C1\SC(=S)N(CCC(=O)NCCc2ccc(O)cc2)C1=O	Mdm2-MdmX inh 59.6 (no result: Beta apoptosis) | Mdm2 MdmX conf inactive | FLuc counter 68.8
CC1CCC(C(C)C)C(OC(=O)COC(=O)c2cccn2C)C1 (configuration not stated)	none
Cc1ccccc1CS(=O)(=O)CCC(=O)NCCCN1CCN(c2ccccc2F)CC1	none
Cc1cn([C@H]2C[C@H](O)[C@@H](CCC(=O)NCCc3c[nH]c4ccccc34)O2)c(=O)[nH]c1=O	none (no result: SKKanGAS inh, Calb FLC, CSC inhib, Beta apoptosis)
CN1CCN(c2ccccc2NC(=O)c2ccc(-c3ccccc3)cc2)CC1	none
COc1cccc(NC(=O)CSc2nnc(-c3cc(C)n(-c4ccccc4)c3C)o2)c1	Mdm2-MdmX inh 81.7 | Mdm2 MdmX conf 83.4 | FLuc counter 58.7
O=C(CCN1C(=O)/C(=C/c2ccccc2)SC1=S)NCCc1ccc(O)cc1	Mdm2-MdmX inh 98.3 | Mdm2 MdmX conf 87.7 | FLuc counter 59.8
Oc1ccc2ccccc2c1C=NCc1cn2ccsc2n1	Mdm2-MdmX inh 51 | Mdm2 MdmX conf inactive
CC1Cc2ccccc2N1C(=O)c1cccnc1 (configuration not stated)	none
O=C(N/N=C/c1ccc2c(c1)OCO2)c1sc2cc(Cl)ccc2c1Cl	Mdm2-MdmX inh 62 | Mdm2 MdmX conf inactive | FLuc counter 50
Cc1cccn2c(=O)c(C=O)c(NCc3ccccc3)nc12	none
CCC(C)NC(=O)Nc1ccc(Br)cc1Cl (configuration not stated)	none
CC(C)NC(=O)c1cc(-c2ccc(Br)cc2)on1	none
Cc1ccccc1C(=O)NNC(=S)Nc1cccc(C(F)(F)F)c1	none
CC(=O)NC(Cc1ccc(F)cc1)C(=O)NC1CCN(c2ncccc2[N+](=O)[O-])CC1 (configuration not stated)	none
N#Cc1ccccc1Sc1ccccc1C(=O)N1CCOCC1	none
C[C@H]1CN([C@@H](C)CO)C(=O)Cc2cc(NC(=O)CCC(F)(F)F)ccc2O[C@H]1CN(C)S(=O)(=O)c1ccc(Cl)cc1	Mdm2-MdmX inh 55 (no result: SKKanGAS inh, Calb FLC, CSC inhib, Beta apoptosis) | Mdm2 MdmX conf 50 | FLuc counter 65
COC(=O)C1=C(C)N(Cc2ccccc2)C(=NCCc2cccnc2)N[C@H]1c1ccc(Br)cc1	Mdm2-MdmX inh 85 (no result: SKKanGAS inh, Calb FLC) | Mdm2 MdmX conf 47 | FLuc counter 54
CCN(CC)CCn1c(=S)[nH]c2cc(C(=O)NCCc3ccc(OC)c(OC)c3)ccc2c1=O	none (no result: SKKanGAS inh, Calb FLC, Mdm2-MdmX inh, CSC inhib, Beta apoptosis)
CCOC(=O)c1[nH]c(C)c(C(=O)N2CCc3ccccc32)c1C	Mdm2-MdmX inh 63 | Mdm2 MdmX conf 57 | FLuc counter 82
O=[N+]([O-])c1ccc2ncnc(N3CCN(Cc4ccc5c(c4)OCO5)CC3)c2c1	Mdm2-MdmX inh 74 | Mdm2 MdmX conf 65 | FLuc counter inactive
Cc1cccc(C)c1NC(=S)N(CCCN1CCCCC1)Cc1ccco1	none
COc1ccc(N(Cc2cc(=O)[nH]c3ccccc23)C(=O)CCl)cc1	Mdm2-MdmX inh 100.3 | Mdm2 MdmX conf 79.3 | FLuc counter 62.6
COc1ccc2[nH]c3c(c2c1)CCN1C(=O)C(CC(=O)NCCCN(C)C)C[C@H](C(=O)N2CCCCC2)[C@@]31CCc1ccccc1 (some centres not stated)	none (no result: SKKanGAS inh, Calb FLC, CSC inhib, Beta apoptosis)
CCCN(CCC)c1ncnc2nc[nH]c12	Mdm2-MdmX inh 72 | Mdm2 MdmX conf 64 | FLuc counter inactive
COc1ccc(/C=C2\SC(=S)N(CCC(=O)NCCc3ccc(O)cc3)C2=O)cc1	Mdm2-MdmX inh 78.6 | Mdm2 MdmX conf 71.1 | FLuc counter inactive
COc1ccc(C(NC(=O)c2cccnc2)c2cc(Cl)c3cccnc3c2O)cc1OC (configuration not stated)	Mdm2-MdmX inh 75, Beta apoptosis 91 (no result: CSC inhib) | Mdm2 MdmX conf 78 | FLuc counter inactive
O=C(COC(=O)C(O)c1ccccc1)NC12CC3CC(CC(C3)C1)C2 (configuration not stated)	none (no result: CSC inhib)
O=C(CNC(=O)c1ccc(Br)o1)NCC1COc2ccccc2O1 (configuration not stated)	none (no result: SKKanGAS inh, Calb FLC)
COc1ccc(/C(C)=N/NC(=O)c2nnn(-c3nonc3N)c2CN(C)c2ccccc2)cc1	Mdm2-MdmX inh 50.1 (no result: Calb FLC) | Mdm2 MdmX conf inactive
COc1ccc2sc(-c3ccc(N(C)C)cc3)c(C#Cc3cncn3C)c2c1	Mdm2-MdmX inh 74, CSC inhib 104 (no result: SKKanGAS inh, Calb FLC) | Mdm2 MdmX conf inactive
Cc1ccc(S(=O)(=O)NNC(=S)NC(=O)c2ccc([N+](=O)[O-])cc2)cc1	none
CCCc1nc(SCC(=O)N2c3ccccc3CC2C)c2c(C)c(C)sc2n1 (configuration not stated)	Mdm2-MdmX inh 66 | Mdm2 MdmX conf inactive
C1=CCN(c2nc(N3CCOCC3)nc(N3CCCc4ccccc43)n2)CC1	none (no result: SKKanGAS inh, Calb FLC, Mdm2-MdmX inh, CSC inhib, Beta apoptosis)
Cc1cc(C(=O)NC2CCCC2)c2ccccc2n1	none (no result: Beta apoptosis)
CCC(C)(C)NC(=O)C(c1ccccc1Cl)N(C(=O)CCC(=O)Nc1cc(C)on1)C1CC1 (configuration not stated)	none
N=c1c2c(ncn1CCCO)Oc1ccc3ccccc3c1C2c1ccccc1 (configuration not stated)	Mdm2-MdmX inh 58, Beta apoptosis 111 | Mdm2 MdmX conf inactive
O=C(NNC(=S)NC(=O)c1ccccc1Cl)c1cccc([N+](=O)[O-])c1	none
CC(=O)NC(C)c1cc(F)c2cccnc2c1O (configuration not stated)	none (no result: SKKanGAS inh, Calb FLC)
N#CCC(=O)N/N=C/c1cn(Cc2ccc(Cl)c(Cl)c2)c2ccccc12	Mdm2-MdmX inh 73.0 (no result: Beta apoptosis) | Mdm2 MdmX conf 47.4 | FLuc counter 53.4
Cc1sc(NC(=O)Cc2ccc3c(c2)OCO3)nc1-c1ccc2c(c1)CCN2C(=O)c1ccccc1F	Mdm2-MdmX inh 53.8 | Mdm2 MdmX conf inactive
CCOc1ccc(-n2c(C)c(C(C)=O)c3cc(OC(C)=O)ccc32)cc1	Mdm2-MdmX inh 75.7 | Mdm2 MdmX conf 80.4 | FLuc counter 52.6
CC1CCCN(Cc2c(O)ccc3c(=O)c(-c4nc5ccccc5s4)c(N)oc23)C1 (configuration not stated)	Calb FLC 81.0, Mdm2-MdmX inh 70.1 | Mdm2 MdmX conf 43.3 | FLuc counter 67.2
COc1cccc(-n2cc(CNCc3cn(C)nc3-c3ccccc3F)cn2)c1	none
COc1ccc(-c2nc3c(c(SCC(=O)N4CCOCC4)n2)Cc2c(CO)cnc(C)c2O3)cc1	Mdm2-MdmX inh 58 | Mdm2 MdmX conf inactive
Cn1c(C(=O)O)c(CC(=O)Nc2ccc(F)cc2F)c2ccccc21	none
CC12CC(c3ccccc3O1)N(C(=O)c1ccco1)C(=S)N2c1ccccc1 (configuration not stated)	Mdm2-MdmX inh 63 | Mdm2 MdmX conf inactive
